Source: the OligoGym collection

What follows are sequences tested against KRTAP5-8 (assay: pooled miR-30 sensor sort-seq; sequence = guide strand). Details: shRNA.
Note: reference of the scale not given here.

Sequence	sensor-assay potency score (higher = more potent)
CTGCAGGGCTTACAACAGCTGG	-2.04
AGCCTGAGGAGCAACAGCAGGG	-1.24
ACAGGAGCCACAGTCCCCCTTG	-0.958

These sequences were tested against KRTAP5-9 in the same assay as above. Details: shRNA.

Sequence	sensor-assay potency score (higher = more potent)
TTGCAGCAGTAGACGGGTGCAC	-0.372
TGGAACACAGCAGCACACGGGC	-1.32
TGAGGATGAGCAGCAGGGCTTG	-1.74
AGTCACAGCCTCCACAGCTGGA	-1.85
CACACAGGGACACAGCATCTGG	-1.57
TAGAGCAGGAACAGGCTGGAAC	-1.08
TGAAGAGCAACAGCAGGGCTTG	-0.909
TTGCCACAGCTAGAGCAGGAAC	-1.67
TAGGGCTTGCAGCAGCTGCACT	-1.29
TAGACGGGTGCACAGCAGCTGG	-1.34
TCACAGCCTCCACAGCTGGAGC	-1.62
AGCTAGAGCAGGAACAGGCTGG	-1.04
